Experimental data published in PubChem BioAssay (Tox21).
A number with no mark means an inactive call. Results filed as inconclusive are left out. Entries that show only a call come without a potency. Activity calls are given as the source filed them. Unless noted, calls come from the whole dose curve; as a rule, active = well fitted curve in the direction sought with a large enough effect in the repeat runs; inconclusive = weak or mixed curves; inactive = no such curve, though single readings can be large; an effect the other way counts as inactive or inconclusive.

What was measured:
[1] = qHTS assay to identify small molecule HDAC inhibitors (AID 1259364);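 note: wild-type HCT-116 cells with endogenous class I/II HDAC activity; top concentration of the series differs between compounds; nearly all actives have a fitted effect of over 45% in size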
Summary of the method: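 Quantitative high-throughput format: overnight-seeded HCT-116 cells got compounds for 2 hr at 37C; HDAC-Glo I/II reagent added, 30 min RT, luminescence measured.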

[2] = qHTS assay to identify small molecule HDAC inhibitors - cell viability counter screen (AID 1259365); note: series mostly up to about 92 µM; nearly all actives have a fitted effect of over 50% in size
Summary of the method: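 To flag cytotoxic hits, 1,500 wild-type HCT-116 cells per well, plated the day before, receive test compounds for 2hr at 37 C before CellTiter-Glo reagent and a luminescence read.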

[3] = qHTS assay to identify small molecule agonists of the sonic hedgehog signaling (Shh) pathway - cell viability counter screen (AID 1259366); note: nearly all actives have a fitted effect of over 50% in size
Summary of the method: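 Fluorescence from CellTiter-Fluor reports live cells in this counter screen. NIH/3T3-derived Gli1-Luc reporter cells receive test compounds for 24hr at 37C; reagent goes in at 23hr.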

[4] = qHTS assay to identify small molecule antagonists of the sonic hedgehog signaling (Shh) pathway - cell viability counter screen (AID 1259367); note: nearly all actives have a fitted effect of over 55% in size
Summary of the method: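 CellTiter-Fluor signal in conditioned medium-stimulated 3T3 Gli1-Luc cells, 23 hr compound exposure, 37C.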

[5] = qHTS assay to identify small molecule agonists of the sonic hedgehog signaling (Shh) pathway (AID 1259368; calls by dose curve;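 note: NIH/3T3-derived 3T3Gli1-Luc cells carrying a stable Gli1-driven firefly luciferase reporter; series mostly up to about 92 µM; nearly all actives have a fitted effect of over 15% in size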)
Summary of the method: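 Quantitative high-throughput format using a Gli1-driven firefly luciferase reporter line derived from NIH/3T3 cells. After a 24 hr compound treatment at 37 C and 5% CO2, luminescence reported Gli1 response element activity.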

[6] = molecular target: Estrogen receptor beta (Homo sapiens) (UniProt Q92731); experiment: qHTS assay to identify small molecule agonists of the estrogen receptor beta (ER-beta) signaling pathway (AID 1259377; active = well fitted activation curve with a large enough effect in the signal ratio in the repeat runs, not every such curve was filed as active; the % refers to the signal ratio)
Sequence of Estrogen receptor beta (Homo sapiens) (Q92731 whole entry, looked up): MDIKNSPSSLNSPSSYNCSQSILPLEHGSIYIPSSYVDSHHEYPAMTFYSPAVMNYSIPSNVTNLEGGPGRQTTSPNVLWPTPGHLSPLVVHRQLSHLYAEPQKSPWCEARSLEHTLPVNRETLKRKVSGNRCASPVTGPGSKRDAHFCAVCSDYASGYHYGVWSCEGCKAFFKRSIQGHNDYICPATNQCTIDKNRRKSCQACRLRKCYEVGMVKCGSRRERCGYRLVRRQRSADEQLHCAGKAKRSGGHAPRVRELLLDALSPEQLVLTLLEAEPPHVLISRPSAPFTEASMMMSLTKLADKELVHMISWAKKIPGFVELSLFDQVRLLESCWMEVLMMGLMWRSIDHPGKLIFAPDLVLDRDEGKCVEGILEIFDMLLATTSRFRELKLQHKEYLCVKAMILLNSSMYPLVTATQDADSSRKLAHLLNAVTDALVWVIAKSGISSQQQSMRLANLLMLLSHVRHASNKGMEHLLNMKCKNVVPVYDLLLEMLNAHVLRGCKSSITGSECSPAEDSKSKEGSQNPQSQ
Summary of the method: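 Screening used GripTite ER-beta-UAS-bla cells held in 2% charcoal-stripped FBS medium. After overnight (16 hr) compound incubation at 37C, beta-lactamase activity was detected with a FRET substrate by fluorescence.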

[7] = molecular target: Estrogen receptor beta (Homo sapiens) (UniProt Q92731); experiment: qHTS assay to identify small molecule antagonists of the estrogen receptor beta (ER-beta) signaling pathway (AID 1259378; active = well fitted inhibition curve with a large enough effect in the signal ratio in the repeat runs, not every such curve was filed as active; the % refers to the signal ratio)
Summary of the method: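 Antagonist mode: compounds added to beta-lactamase reporter HEK293T ER-beta-UAS cells stimulated with E2 (1nM final), 16 hr at 37C. LiveBLAzer B/G FRET substrate, 2 hours room temperature, fluorescence read-out.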

[8] = qHTS assay to identify small molecule agonists of the androgen receptor (AR) signaling pathway in the presence of an antagonist - cell viability counter screen (AID 1259379);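 note: MDA-kb2 human breast cancer cells carrying an MMTV luciferase reporter; series mostly up to about 92 µM; nearly all actives have a fitted effect of over 25% in size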
Summary of the method: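 Nilutamide-containing (3.0uM final) MDA-kb2 cultures, 3,000 cells/well, were treated with compounds across 15 concentrations. After 16 hr at 37C with no CO2, cell viability was determined by CellTiter-Fluor fluorescence in the luciferase assay wells.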

[9] = qHTS assay to identify small molecule agonists of the estrogen receptor beta (ER-beta) signaling pathway - cell viability counter screen (AID 1259380); note: nearly all actives have a fitted effect of over 30% in size
Summary of the method: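 Steps: plate ER-beta-UAS-bla HEK293T cells, rest 6 hr; add compounds in DMSO; incubate 16 hr at 37C, 5% CO2; add FRET substrate 2 hr; add CellTiter-Glo, wait 30 min at room temperature; read luminescence.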

[10] = qHTS assay to identify small molecule antagonists of the estrogen receptor beta (ER-beta) signaling pathway - cell viability counter screen (AID 1259382);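 note: HEK293T cells carrying ER-beta-UAS-bla reporter stimulated with estradiol; series mostly up to about 92 µM; nearly all actives have a fitted effect of over 55% in size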
Summary of the method: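 Viability is scored by CellTiter-Glo luminescence (30 min, room temperature) in ER-beta-UAS-bla HEK293T wells already read for reporter fluorescence. Compound exposure lasts 16 hr at 37C alongside 1nM 17-beta-estradiol in charcoal-stripped serum medium.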

[11] = molecular target: Estrogen receptor (Homo sapiens) (UniProt P03372); experiment: qHTS assay to identify small molecule agonists of the estrogen receptor alpha (ER-alpha) signaling pathway in the presence of an antagonist (AID 1259383; calls by dose curve; note: top concentration of the series differs between compounds; nearly all actives have a fitted effect of over 15% in size)
Sequence of Estrogen receptor (Homo sapiens) (P03372 whole entry, looked up): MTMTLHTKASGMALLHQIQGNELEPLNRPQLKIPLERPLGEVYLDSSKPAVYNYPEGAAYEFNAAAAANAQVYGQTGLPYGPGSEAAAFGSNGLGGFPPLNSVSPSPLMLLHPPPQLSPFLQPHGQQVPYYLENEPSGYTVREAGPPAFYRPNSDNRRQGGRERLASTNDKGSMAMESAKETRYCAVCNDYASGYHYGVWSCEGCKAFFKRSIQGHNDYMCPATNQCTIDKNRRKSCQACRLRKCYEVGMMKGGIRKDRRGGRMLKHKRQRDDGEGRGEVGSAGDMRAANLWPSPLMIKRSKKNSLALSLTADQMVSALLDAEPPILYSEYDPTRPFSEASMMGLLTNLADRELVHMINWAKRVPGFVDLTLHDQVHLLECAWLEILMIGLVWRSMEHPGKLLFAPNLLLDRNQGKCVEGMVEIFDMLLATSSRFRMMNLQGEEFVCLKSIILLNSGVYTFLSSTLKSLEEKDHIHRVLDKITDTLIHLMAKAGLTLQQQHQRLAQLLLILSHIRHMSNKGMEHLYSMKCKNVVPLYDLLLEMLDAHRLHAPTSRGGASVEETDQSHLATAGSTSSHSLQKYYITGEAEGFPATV
Summary of the method: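 Readout was ERE-driven luciferase luminescence in VM7Luc4E2 cells, which express full-length ER-alpha endogenously. Compounds were tested at 15 concentrations for 22hr alongside 10.0nM ICI-182,780 (final concentration).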

[12] = qHTS assay to identify small molecule agonists or antagonists of the thyroid stimulating hormone receptor (TSHR) signaling pathway - wild type cell line counter screen (AID 1259384; calls by dose curve)
Summary of the method: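 Counter screen in untransfected Hek293: compounds (15-point titration, triplicate) plus phosphodiesterase inhibitor Ro20-1724 added after 18 h plating; 30 min RT. Intracellular cAMP via competitive d2/cryptate immunoassay, 1 h incubation.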

[13] = molecular target: Thyrotropin receptor (Homo sapiens) (UniProt P16473); experiment: qHTS assay to identify small molecule antagonists of the thyroid stimulating hormone receptor (TSHR) signaling pathway (AID 1259385; calls by dose curve; note: nearly all actives have a fitted effect of over 20% in size)
Sequence of Thyrotropin receptor (Homo sapiens) (P16473 whole entry, looked up): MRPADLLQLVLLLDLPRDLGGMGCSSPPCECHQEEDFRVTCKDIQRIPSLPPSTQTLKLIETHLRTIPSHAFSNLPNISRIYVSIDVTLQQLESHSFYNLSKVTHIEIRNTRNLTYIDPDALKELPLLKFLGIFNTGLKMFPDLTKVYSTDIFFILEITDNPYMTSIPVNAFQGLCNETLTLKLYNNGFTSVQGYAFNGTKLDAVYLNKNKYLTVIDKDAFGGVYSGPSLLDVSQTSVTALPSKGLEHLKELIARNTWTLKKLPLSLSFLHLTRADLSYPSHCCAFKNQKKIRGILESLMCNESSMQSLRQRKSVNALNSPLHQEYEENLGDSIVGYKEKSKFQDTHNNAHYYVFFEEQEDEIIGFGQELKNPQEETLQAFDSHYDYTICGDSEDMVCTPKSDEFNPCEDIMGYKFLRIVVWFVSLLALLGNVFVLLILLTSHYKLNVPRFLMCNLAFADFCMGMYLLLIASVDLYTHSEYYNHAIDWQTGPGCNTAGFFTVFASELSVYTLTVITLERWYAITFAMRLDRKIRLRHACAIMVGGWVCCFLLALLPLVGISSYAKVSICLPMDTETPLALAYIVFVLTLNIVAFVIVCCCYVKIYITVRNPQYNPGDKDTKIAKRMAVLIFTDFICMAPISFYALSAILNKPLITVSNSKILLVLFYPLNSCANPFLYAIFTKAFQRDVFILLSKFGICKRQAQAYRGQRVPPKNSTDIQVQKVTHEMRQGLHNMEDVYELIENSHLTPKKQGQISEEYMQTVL
Summary of the method: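 Antagonist mode: compound-treated TSHR-expressing HEK293 cells were stimulated with 1.5 ng/mL TSH (final) in presence of Ro20-1724 for 30 min at RT. HTRF cAMP detection after 1 h; each compound tested at 15 concentrations, triplicate.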

[14] = qHTS assay to identify small molecule agonists of the estrogen receptor alpha (ER-alpha) signaling pathway in the presence of an antagonist - cell viability counter screen (AID 1259386);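 note: series mostly up to about 92 µM; cells exposed to compounds for 22 h at 37 °C before the viability read; nearly all actives have a fitted effect of over 30% in size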
Summary of the method: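 In this counter screen, compound effects on VM7Luc4E2 viability were tested in the presence of the antagonist ICI-182,780 at 10.0nM final. Compounds were dosed at 15 concentrations, exposure lasted 22hr, and the CellTiter-Fluor signal was read.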

[15] = molecular target: Progesterone receptor (Homo sapiens) (UniProt P06401); experiment: qHTS assay to identify small molecule agonists of the progesterone receptor (PR) signaling pathway (AID 1346784; calls by dose curve; note: nearly all actives have a fitted effect of over 30% in size; note: potency is the fitted concentration of half-maximal effect)
Sequence of Progesterone receptor (Homo sapiens) (P06401 whole entry, looked up): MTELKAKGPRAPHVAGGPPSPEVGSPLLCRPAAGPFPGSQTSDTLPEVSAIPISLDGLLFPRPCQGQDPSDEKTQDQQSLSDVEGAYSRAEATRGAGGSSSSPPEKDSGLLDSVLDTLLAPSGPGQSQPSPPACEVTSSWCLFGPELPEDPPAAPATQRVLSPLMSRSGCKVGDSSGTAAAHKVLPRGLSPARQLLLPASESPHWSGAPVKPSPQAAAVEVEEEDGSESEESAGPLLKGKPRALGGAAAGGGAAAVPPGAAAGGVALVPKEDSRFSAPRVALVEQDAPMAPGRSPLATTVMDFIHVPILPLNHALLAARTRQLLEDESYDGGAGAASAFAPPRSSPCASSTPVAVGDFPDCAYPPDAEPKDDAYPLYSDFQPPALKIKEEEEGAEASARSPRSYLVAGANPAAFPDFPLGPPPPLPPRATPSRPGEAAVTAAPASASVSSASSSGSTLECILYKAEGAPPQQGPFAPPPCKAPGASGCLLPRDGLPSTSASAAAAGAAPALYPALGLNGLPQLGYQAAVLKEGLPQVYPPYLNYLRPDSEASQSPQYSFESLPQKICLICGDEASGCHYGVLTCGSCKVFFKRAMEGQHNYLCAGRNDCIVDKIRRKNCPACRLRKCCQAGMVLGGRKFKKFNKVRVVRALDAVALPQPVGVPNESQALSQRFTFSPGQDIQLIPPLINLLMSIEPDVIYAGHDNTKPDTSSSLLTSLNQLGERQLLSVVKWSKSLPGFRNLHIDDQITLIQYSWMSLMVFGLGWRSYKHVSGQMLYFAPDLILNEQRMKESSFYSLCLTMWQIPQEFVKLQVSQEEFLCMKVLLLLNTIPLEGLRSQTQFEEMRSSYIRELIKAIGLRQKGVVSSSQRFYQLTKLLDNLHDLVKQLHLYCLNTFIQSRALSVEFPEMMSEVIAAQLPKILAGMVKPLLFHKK
Summary of the method: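 Seed PR-UAS-bla HEK 293T cells (2% charcoal-stripped FBS), incubate 6 hr at 37C; add compounds in DMSO, 16 hr at 37C; add LiveBLAzer B/G substrate, 2 hr RT; read fluorescence intensity.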

[16] = molecular target: Progesterone receptor (Homo sapiens) (UniProt P06401); experiment: qHTS assay to identify small molecule antagonists of the progesterone receptor (PR) signaling pathway (AID 1346795; active = well fitted inhibition curve with a large enough effect in the signal ratio in the repeat runs, not every such curve was filed as active; the % refers to the signal ratio)
Summary of the method: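 Screening used a GripTite HEK293T line with PR-responsive UAS-beta-lactamase. Cells were challenged with compound in the presence of 1 nM R5020 final for 16 hr at 37C; B/G FRET substrate, 2 hr room temperature, fluorescence.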

[17] = qHTS assay to identify small molecule agonists of the progesterone receptor (PR) signaling pathway - cell viability counter screen (AID 1346799; calls by dose curve; note: nearly all actives have a fitted effect of over 45% in size)
Summary of the method: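 Using the same plates as the PR reporter screen, HEK293T PR-UAS-bla cells received compounds for 16 hr at 37C and were then lysed with CellTiter-Glo; luminescence was read 30 min later at room temperature.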

[18] = qHTS assay to identify small molecule antagonists of the progesterone receptor (PR) signaling pathway - cell viability counter screen (AID 1346798); note: series mostly up to about 92 µM; nearly all actives have a fitted effect of over 50% in size
Summary of the method: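 Measures cytotoxicity in parallel with the PR antagonist reporter read: HEK293T PR-UAS-bla cells get compound and R5020 for 16 hr, and remaining viable cells are quantified by CellTiter-Glo luminescence.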

[19] = qHTS assay to identify small molecule antagonists of the TGF-beta/Smad signaling pathway - cell viability counter screen (AID 1346824); note: nearly all actives have a fitted effect of over 50% in size
Summary of the method: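 Cytotoxicity counter-screen run in the same wells as the beta-lactamase Smad reporter read: CellTiter-Glo luminescence after 30 min at room temperature. HEK 293T SBE-bla cells had 5 hr compound exposure at 37 C with TGF-beta1 (0.25 ng/mL stock).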

[20] = qHTS assay to identify small molecule antagonists of the sonic hedgehog signaling (Shh) pathway (AID 1259369; calls by dose curve; note: nearly all actives have a fitted effect of over 45% in size)
Summary of the method: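 Stable Gli1-Luc reporter NIH/3T3 clone; quantitative HTS in stimulated mode with conditioned medium. Luminescence measured after 24hr compound treatment at 37 C.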

SMILES: CC(C)(c1ccc(Oc2ccc3c(c2)C(=O)OC3=O)cc1)c1ccc(Oc2ccc3c(c2)C(=O)OC3=O)cc1
- Potency [1]: inactive
- outcome [2]: inactive
- Potency [3]: inactive
- Potency [4]: inactive
- outcome [5]: inactive
- Potency [6]: inactive
- outcome [7]: inactive
- Potency [8]: inactive
- outcome [9]: inactive
- outcome [10]: inactive
- outcome [11]: inactive
- outcome [12]: inactive
- outcome [13]: inactive
- Potency [14]: inactive
- Potency [15]: inactive
- Potency [16]: inactive
- Potency [17]: inactive

SMILES: Cc1ccccc1C
- Potency [1]: inactive
- outcome [2]: inactive
- Potency [3]: inactive
- Potency [4]: inactive
- outcome [5]: inactive
- Potency [6]: inactive
- outcome [7]: inactive
- Potency [8]: inactive
- outcome [9]: inactive
- outcome [10]: inactive
- outcome [11]: inactive
- Potency [14]: inactive
- Potency [15]: inactive
- Potency [16]: inactive
- Potency [18]: inactive
- Potency [17]: inactive
- outcome [19]: inactive

SMILES: C=C(C)C(=O)OC
- Potency [1]: inactive
- outcome [2]: inactive
- Potency [3]: inactive
- Potency [4]: inactive
- outcome [5]: inactive
- Potency [20]: inactive
- Potency [8]: inactive
- outcome [9]: inactive
- outcome [10]: inactive
- outcome [12]: inactive
- outcome [13]: inactive
- Potency [14]: inactive
- Potency [15]: inactive
- Potency [16]: inactive
- Potency [18]: inactive
- Potency [17]: inactive

SMILES: O=CO
- activity change, negative = inhibition [1]: -0.333% [at 8.39 µM]
- activity change, negative = cytotoxicity [2]: -1.28% [at 8.39 µM]
- viability change, negative = cytotoxic [3]: 5.23% [at 8.39 µM]
- viability change, negative = cytotoxic [4]: 1.7% [at 8.39 µM]
- activity change [5]: -0.175% [at 8.39 µM]
- activity change, negative = inhibition [20]: 8.06% [at 8.39 µM]
- activity change, negative = cytotoxicity [8]: 0.727% [at 8.39 µM]
- activity change, negative = cytotoxicity [9]: 0.536% [at 8.39 µM]
- activity change, negative = cytotoxicity [10]: 7.25% [at 8.39 µM]
- activity change, negative = cytotoxicity [14]: -5.19% [at 8.39 µM]
- Potency [15]: 2.51 µM (active)
- activity change, negative = inhibition [16]: 8.24% [at 8.39 µM]
- activity change, negative = cytotoxicity [18]: 2.97% [at 8.39 µM]
- activity change, negative = cytotoxicity [17]: 21.2% [at 8.39 µM]
- viability change, negative = cytotoxic [19]: -0.889% [at 6.97 µM]
